# From PubChem BioAssay (NCATS)
# Results filed as inconclusive are left out. Values without a mark were called inactive. Calls follow the shape of the dose curve; as a rule, active = well fitted cell-killing curve with a large enough effect; inconclusive = small, poorly fitted or top-dose-only effect, or effect the other way; inactive = flat fitted curve, though single readings scatter. *1 amine or outer side, *2 acyl side, *3 side chain or, on linkers, in order; H or OH if unused. Where a SMILES comes first, the peptide text is derived from it. [ ]: non-standard residue; d: D form. The star is where a group is joined. X13 = O=C(C(CC(O)CO)O[*:1])[*:2]; NMeV = CN[CH](C(=O)O)C(C)C; βNA = c1ccc2cc(N*)ccc2c1; Cbz = O=C(OCc1ccccc1)*; NMeA = CN[CH](C)C(=O)O; βAla = NCCC(=O)O
# Tested on: CAOV3
# Test: Primary qHTS to identify gynecologic anti-cancer compounds using libraries of approved drugs and bioactive compounds (AID 1345084); also: nearly all actives have a fitted effect of over 55% in size
# Conditions: Gynecologic cancer cell panel viability, ATPlite luminescence, 48 h; series mostly up to 57.5 µM; activity change, negative = cytotoxicity: at the top concentration
# Outline: (§1)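 ATP-based viability (ATPlite), 1,000 cells/well, 16 h pre-incubation, 48 h compound at 37 C, 5% CO2, 15 min RT before read.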
# % is scaled to controls: 0 for no effect and ±100 for the full control effect.
row,SMILES,"activity change, negative = cytotoxicity"
1,C=C(C)C1CCC2(C(=O)OC3OC(COC4OC(CO)C(O)C(O)C4O)C(OC4OC(C)C(O)C(O)C4O)C(O)C3O)CCC3(C(=O)O)C(CCC4C5(C)CCC(=O)C(C)(C)C5CCC43C)C12 (stereo unspecified),1.66% [at 11.6 µM]
2,CC1=C(CC/C(C)=C/C(=O)O)[C@@]2(C)CCCC(C)(C)C2CC1=O (stereo partly specified),5.81% [at 38.5 µM]
3,C[C@]12CCC[C@](C)(C(=O)O)C1[C@@H](O)[C@@H](O)C13CC(CCC12)C(CO)(O[C@@H]1O[C@H](CO)[C@@H](O)[C@H](O)[C@H]1O)C3 (stereo partly specified),7.94% [at 25.3 µM]
4,COc1cc(O)cc(C)c1C(=O)O[C@H]1[C@@H](O)[C@@H](n2ccc(=O)[nH]c2=O)O[C@@H]1CO,-4.45% [at 25.3 µM]
5,C=C1C(=O)O[C@@H]2C[C@]3(C)[C@@H](CCC(C)=O)[C@@H]3C[C@H]12,-1.63%
6,C=C1CC[C@@]2(OC1)O[C@H]1CC3[C@@H]4CC=C5C[C@@H](O)C[C@@H](O[C@@H]6OC[C@H](O)[C@H](O)[C@H]6O[C@@H]6O[C@@H](C)[C@H](O)[C@@H](O)[C@H]6O)[C@]5(C)C4CC[C@]3(C)[C@H]1[C@@H]2C (stereo partly specified),1.85% [at 25.3 µM]
7,C/C=C(\C)C(=O)OCC1OC(OCC2OC(OC3(CO)OC(CO)C(O)C3O)C(O)C(O)C2O)C(O)C(O)C1O (stereo unspecified),2.61% [at 25.3 µM]
8,COC(=O)C1=CO[C@@H](O[C@@H]2O[C@H](CO)[C@@H](O)[C@H](O)[C@H]2O)/C(=C\CO)[C@@H]1CC(=O)OCCc1ccc(O)cc1,14.8% [at 25.3 µM]
9,CCC(C)C1NC(=O)C2CCCN2C(=O)C(CC(O)CO)OC(=O)CCNC(=O)C(C)N(C)C(=O)C(C(C)C)N(C)C1=O (stereo unspecified) (cyclo([X13]PI[NMeV][NMeA][βAla]); configuration not given here),-2.43% [at 25.3 µM]
10,O=C(C[C@@H]1C(C(=O)O)=CO[C@@H](O[C@@H]2O[C@H](CO)[C@@H](O)[C@H](O)[C@H]2O)/C1=C\CO)OCCc1ccc(O)cc1,-4.34% [at 25.3 µM]
11,COC(=O)[C@H](O)[C@H]1C(C)(C)[C@H](OC(C)=O)[C@@]2(O)C(=O)[C@]1(C)C1CC[C@]3(C)C(CC(=O)O[C@H]3c3ccoc3)[C@]13O[C@@H]32 (stereo partly specified),-3.47% [at 25.3 µM]
12,CC(=O)c1c(C)cccc1O[C@@H]1O[C@H](CO)[C@@H](O)[C@H](O)[C@H]1O,12% [at 38.5 µM]
13,C/C=C(\C)C(=O)OC1CC2C(CC=C3CC(OC4CC(OC)C(OC5CC(OC)C(OC6CC(OC)C(OC7CC(OC)C(OC8CC(OC)C(OC9OC(CO)C(O)C(O)C9O)C(C)O8)C(C)O7)C(C)O6)C(C)O5)C(C)O4)CCC32C)C2(O)CCC(C(C)=O)C12C (stereo unspecified),-9.87% [at 6.55 µM]
14,COc1ccc2[nH]c(S(=O)Cc3ncc(C)c(OC)c3C)nc2c1 (stereo unspecified),16%
15,COc1cc(C)c(C(=O)OC2C(C)OC(OC3CCC(C)C4C3C=C(C)C3/C(C)=C\CC/C(C)=C/C5(C)C=C(C(=O)O)C(C)CC56OC(=O)/C(=C(\O)C34C)C6=O)C(O)C2O)c(OC)c1 (stereo unspecified),11.9% [at 11.6 µM]
16,COc1ccc(/C=C/C(=O)O[C@@H]2[C@@H](O[C@@H]3O[C@H](CO)[C@@H](O)[C@H](O)[C@H]3O)[C@@H](O)[C@H](O[C@H]3C4C=CO[C@@H](O[C@@H]5O[C@H](CO)[C@@H](O)[C@H](O)[C@H]5O)C4[C@@]4(CO)O[C@@H]34)O[C@H]2C)cc1 (stereo partly specified),-4.58% [at 11.6 µM]
17,CC(C)C1NC(=O)C(CC2(O)c3ccccc3N3C(=O)C(Cc4ccccc4)NC32)NC1=O (stereo unspecified),-4.05% [at 25.3 µM]

# Tested on: CASKI
# Test: as above
# Conditions: Gynecologic cancer cell panel viability, ATPlite luminescence, 48 h; series mostly up to 57.5 µM; activity change, negative = cytotoxicity: at the top concentration
# Outline: as §1
row,SMILES,"activity change, negative = cytotoxicity"
1,NC(N)=NCCC[C@H](NC(=O)c1sccc1NS(=O)(=O)c1cccc2nsnc12)C(=O)O,17.9%
2,Nc1ccc(-n2nc(C(F)(F)F)cc2C(F)(F)F)cc1,7.74%
3,C[C@H](O)C(O)(C(=O)OCc1ccccc1NC(=O)CCC(N)C(=O)O)[C@H](C)O (stereo partly specified),5.95% [at 25.3 µM]
4,CC[C@H](NC(=O)c1c(O)c(-c2ccccc2)nc2ccccc12)c1ccccc1,10.1%
5,CC/C=C/C(O)C(O)C1=C(C)C(=O)C2(O1)C(=O)NC(OC)(C(=O)c1ccccc1)C2O (stereo unspecified),14% [at 25.3 µM]
6,Fc1cccc(CN(C2=NCCN2)c2c(Cl)cccc2Cl)c1,-2.83%
7,O=C(O)CCc1cccc(O)c1O[C@@H]1O[C@H](CO)[C@@H](O)[C@H](O)[C@H]1O,-3.41% [at 38.5 µM]
8,CCC(C)/C=C(C)/C=C/C1=CC2=CC(=O)C(C)(O)C(OC(C)=O)C2CO1 (stereo unspecified),-3.13% [at 38.5 µM]
9,CC1CC(O)/C=C/C(O)/C=C\C(=O)O1 (stereo unspecified),-1.31%
10,CC(C)CC(NC(=O)OCc1ccccc1)C(=O)NC(CC(C)C)C(=O)NC(CCC(=O)O)C(=O)Nc1ccc2ccccc2c1 (stereo not drawn) (Cbz-Leu-Leu-Glu-βNA; configuration not given here),2.88%
11,COCc1c(O)c(C(=O)O)c(C)c2c1OC(=O)c1c(C)cc(O)c(CO)c1O2,7.16% [at 38.5 µM]
12,C=C(C(=O)O)C1CC(O)C2(C)CCCC(C)(O)C2C1 (stereo unspecified),8.58%
13,C=C[C@H]1[C@H](O[C@@H]2O[C@H](CO)[C@@H](O)[C@H](OC(=O)/C=C/c3ccc(O)c(OC)c3)[C@H]2O)OC=C2C(=O)OCC[C@]21O,-15.9% [at 25.3 µM]
14,COC(=O)C1(O)C(OC(C)=O)CCC2C3(CC(c4ccoc4)OC3=O)C(C)=CCC21C(=O)OC (stereo unspecified),8.11% [at 25.3 µM]
15,O=C(Nc1cc(-c2ccccc2)nn1-c1ccccc1F)c1ccc([N+](=O)[O-])cc1,20.1%
16,Cc1sc(C)c(C(=O)NC2(c3ccc(C(=O)O)cc3)CC2)c1Cc1ccc(C(F)(F)F)cc1,-1.16%
17,COc1cc([C@@H](O[C@@H]2O[C@H](CO)[C@@H](O)[C@H](O)[C@H]2O)[C@@H]2CO[C@H](c3ccc(O)c(OC)c3)[C@H]2CO)ccc1O,15.3% [at 25.3 µM]
18,CC(C)NC(=O)c1ccc(C#Cc2ccncc2)cn1,7.49%
19,O=C(O)CC/C=C\C[C@H]1CO[C@@H](c2ccccc2Cl)O[C@H]1c1ccccc1O,11.7%
20,CC(C)=CCc1cc(O[C@@H]2O[C@H](CO[C@@H]3OC[C@](O)(CO)[C@H]3O)[C@@H](O)[C@H](O)[C@H]2O)ccc1O,-2.8% [at 25.3 µM]

row,SMILES,"activity change, negative = cytotoxicity"
1,CC1(C)[C@@H]2CC=C(CO[C@@H]3O[C@H](CO[C@@H]4OC[C@H](O)[C@H](O)[C@H]4O)[C@@H](O)[C@H](O)[C@H]3O)[C@H]1C2,13.7% [at 25.3 µM]
2,COc1ccc(C2C(C(=O)O)C(C(=O)O)C2c2ccc(OC)cc2O[C@@H]2O[C@H](CO)[C@@H](O)[C@H](O)[C@H]2O)c(O[C@@H]2O[C@H](CO)[C@@H](O)[C@H](O)[C@H]2O)c1 (stereo partly specified),7.22% [at 25.3 µM]
3,C=C(C)C1CCC2(C(=O)OC3OC(COC4OC(CO)C(O)C(O)C4O)C(OC4OC(C)C(O)C(O)C4O)C(O)C3O)CCC3(C(=O)O)C(CCC4C5(C)CCC(=O)C(C)(C)C5CCC43C)C12 (stereo unspecified),-3.34% [at 11.6 µM]
4,CC1=C(CC/C(C)=C/C(=O)O)[C@@]2(C)CCCC(C)(C)C2CC1=O (stereo partly specified),-2.87% [at 38.5 µM]
5,C[C@]12CCC[C@](C)(C(=O)O)C1[C@@H](O)[C@@H](O)C13CC(CCC12)C(CO)(O[C@@H]1O[C@H](CO)[C@@H](O)[C@H](O)[C@H]1O)C3 (stereo partly specified),-17.4% [at 25.3 µM]
6,COc1cc(O)cc(C)c1C(=O)O[C@H]1[C@@H](O)[C@@H](n2ccc(=O)[nH]c2=O)O[C@@H]1CO,-1.5% [at 25.3 µM]
7,C=C1C(=O)O[C@@H]2C[C@]3(C)[C@@H](CCC(C)=O)[C@@H]3C[C@H]12,20.9%
8,C=C1CC[C@@]2(OC1)O[C@H]1CC3[C@@H]4CC=C5C[C@@H](O)C[C@@H](O[C@@H]6OC[C@H](O)[C@H](O)[C@H]6O[C@@H]6O[C@@H](C)[C@H](O)[C@@H](O)[C@H]6O)[C@]5(C)C4CC[C@]3(C)[C@H]1[C@@H]2C (stereo partly specified),0.171% [at 25.3 µM]
9,C/C=C(\C)C(=O)OCC1OC(OCC2OC(OC3(CO)OC(CO)C(O)C3O)C(O)C(O)C2O)C(O)C(O)C1O (stereo unspecified),12.9% [at 25.3 µM]
10,COC(=O)C1=CO[C@@H](O[C@@H]2O[C@H](CO)[C@@H](O)[C@H](O)[C@H]2O)/C(=C\CO)[C@@H]1CC(=O)OCCc1ccc(O)cc1,4.05% [at 25.3 µM]
11,CCC(C)C1NC(=O)C2CCCN2C(=O)C(CC(O)CO)OC(=O)CCNC(=O)C(C)N(C)C(=O)C(C(C)C)N(C)C1=O (stereo unspecified) (cyclo([X13]PI[NMeV][NMeA][βAla]); configuration not given here),-2.82% [at 25.3 µM]
12,O=C(C[C@@H]1C(C(=O)O)=CO[C@@H](O[C@@H]2O[C@H](CO)[C@@H](O)[C@H](O)[C@H]2O)/C1=C\CO)OCCc1ccc(O)cc1,-0.633% [at 25.3 µM]
13,COC(=O)[C@H](O)[C@H]1C(C)(C)[C@H](OC(C)=O)[C@@]2(O)C(=O)[C@]1(C)C1CC[C@]3(C)C(CC(=O)O[C@H]3c3ccoc3)[C@]13O[C@@H]32 (stereo partly specified),6.94% [at 25.3 µM]
14,CC(=O)c1c(C)cccc1O[C@@H]1O[C@H](CO)[C@@H](O)[C@H](O)[C@H]1O,-0.631% [at 38.5 µM]
15,C/C=C(\C)C(=O)OC1CC2C(CC=C3CC(OC4CC(OC)C(OC5CC(OC)C(OC6CC(OC)C(OC7CC(OC)C(OC8CC(OC)C(OC9OC(CO)C(O)C(O)C9O)C(C)O8)C(C)O7)C(C)O6)C(C)O5)C(C)O4)CCC32C)C2(O)CCC(C(C)=O)C12C (stereo unspecified),-6.32% [at 6.55 µM]
16,COc1ccc2[nH]c(S(=O)Cc3ncc(C)c(OC)c3C)nc2c1 (stereo unspecified),3.48%
17,COc1cc(C)c(C(=O)OC2C(C)OC(OC3CCC(C)C4C3C=C(C)C3/C(C)=C\CC/C(C)=C/C5(C)C=C(C(=O)O)C(C)CC56OC(=O)/C(=C(\O)C34C)C6=O)C(O)C2O)c(OC)c1 (stereo unspecified),0.731% [at 11.6 µM]
18,COc1ccc(/C=C/C(=O)O[C@@H]2[C@@H](O[C@@H]3O[C@H](CO)[C@@H](O)[C@H](O)[C@H]3O)[C@@H](O)[C@H](O[C@H]3C4C=CO[C@@H](O[C@@H]5O[C@H](CO)[C@@H](O)[C@H](O)[C@H]5O)C4[C@@]4(CO)O[C@@H]34)O[C@H]2C)cc1 (stereo partly specified),6.26% [at 11.6 µM]
19,CC(C)C1NC(=O)C(CC2(O)c3ccccc3N3C(=O)C(Cc4ccccc4)NC32)NC1=O (stereo unspecified),5.11% [at 25.3 µM]
